# Results taken from the supplement of paper PMC8728848.
# Shown is part of a subset that was picked to be rich in the strongest signals.
# B1: SUN4P (Saccharomyces cerevisiae), P53616 (protein)
# chain: MGSSHHHHHHSSGLVPRGSHNGSIYGDLADFSGPYEKFEDGTIPCGQFPSGQGVIPISWLDEGGWSGVENTDTSTGGSCKEGSYCSYACQPGMSKTQWPSDQPSDGRSIGGLLCKDGYLYRSNTDTDYLCEWGVDAAYVVSELSNDVAICLTDYPGTENMVIPTYVQAGDSLPLTVVDQDTYYTWQGLKTSAQYYVNNAGISVEDACVWGSSSSGVGNWAPLNFGAGSSDGVAYLSLIPNPNNGNALNFNVKIVAADDSSTVNGECIYENGSFSGGSDGCTVSVTAGKAKFVLYN
# What was measured:
# Assay in all cases: glycan array binding signal (z-score within array); higher = stronger binding
# Conditions in all cases: glycan notation: IUPAC condensed, linker removed; mutation: R276L
# [1] = biological target: Fuc(a1-2)Gal(b1-3)[Fuc(a1-4)]GlcNAc(b1-3)[Fuc(a1-3)[Gal(b1-4)]GlcNAc(b1-6)]Gal(b1-4)Glc
# Summary of the method: (§1)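 The binding signal is a Z-score computed within each array. Data were drawn from 3228 arrays in the Consortium for Functional Glycomics database, restricted to those with a known protein sequence. Scores were averaged over arrays of the same protein sequence at different concentrations or buffers, and over linkers, and negative values can be taken as non-binding.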
# [2] = biological target: Fuc(a1-2)Gal(b1-3)[Fuc(a1-4)]GlcNAc(b1-3)[Gal(b1-4)GlcNAc(b1-6)]Gal(b1-4)Glc
# Summary of the method: as §1
# [3] = biological target: Fuc(a1-2)Gal(b1-4)GlcNAc(b1-2)Man(a1-3)[Fuc(a1-2)Gal(b1-4)GlcNAc(b1-2)Man(a1-6)]Man(b1-4)GlcNAc(b1-4)GlcNAc
# Summary of the method: as §1
# [4] = biological target: Fuc(a1-2)Gal(b1-4)GlcNAc(b1-3)GalNAc
# Summary of the method: as §1
# [5] = biological target: Fuc(a1-2)Gal(b1-4)GlcNAc(b1-3)[Fuc(a1-2)Gal(b1-4)GlcNAc(b1-6)]GalNAc
# Summary of the method: as §1
# [6] = biological target: Fuc(a1-2)Gal(b1-4)GlcNAc6S
# Summary of the method: as §1
# [7] = biological target: Fuc(a1-2)[GalNAc(a1-3)]Gal(b1-3)GalNAc(b1-3)Gal(a1-4)Gal(b1-4)Glc
# Summary of the method: as §1
# [8] = biological target: Fuc(a1-2)[GalNAc(a1-3)]Gal(b1-3)GlcNAc
# Summary of the method: as §1
# [9] = biological target: Fuc(a1-2)[GalNAc(b1-3)]Gal
# Summary of the method: as §1
# [10] = biological target: Gal(a1-3)Gal(b1-3)[Fuc(a1-4)]GlcNAc(b1-2)Man(a1-3)[Gal(a1-3)Gal(b1-3)[Fuc(a1-4)]GlcNAc(b1-2)Man(a1-6)]Man(b1-4)GlcNAc(b1-4)GlcNAc
# Summary of the method: as §1
# [11] = biological target: Gal(a1-4)GlcNAc
# Summary of the method: as §1
# [12] = biological target: Gal(b1-2)Gal
# Summary of the method: as §1
# [13] = biological target: Gal(b1-3)Gal
# Summary of the method: as §1
# [14] = biological target: Gal(b1-3)GalNAc
# Summary of the method: as §1
# [15] = biological target: Gal(b1-3)GalNAc(b1-3)Gal
# Summary of the method: as §1
# [16] = biological target: Gal(b1-3)GalNAc(b1-4)Gal(b1-4)Glc
# Summary of the method: as §1
# [17] = biological target: Gal(b1-3)GlcNAc
# Summary of the method: as §1
# [18] = biological target: Gal(b1-3)GlcNAc(b1-2)Man(a1-3)[Gal(b1-3)GlcNAc(b1-2)Man(a1-6)]Man(b1-4)GlcNAc(b1-4)GlcNAc
# Summary of the method: as §1
# [19] = biological target: Gal(b1-3)GlcNAc(b1-3)Gal(b1-4)Glc
# Summary of the method: as §1
# [20] = biological target: Gal(b1-3)GlcNAc(b1-3)Gal(b1-4)GlcNAc(b1-2)[Gal(b1-3)GlcNAc(b1-3)Gal(b1-4)GlcNAc(b1-6)]Man(a1-6)[Gal(b1-3)GlcNAc(b1-3)Gal(b1-4)GlcNAc(b1-2)Man(a1-3)]Man(b1-4)GlcNAc(b1-4)[Fuc(a1-6)]GlcNAc
# Summary of the method: as §1
# [21] = biological target: Gal(b1-3)[Neu5Ac(a2-6)]GalNAc
# Summary of the method: as §1
# [22] = biological target: Gal(b1-4)GlcNAc(b1-2)Man(a1-3)Man(b1-4)GlcNAc(b1-4)GlcNAc
# Summary of the method: as §1
# [23] = biological target: Gal(b1-4)GlcNAc(b1-2)Man(a1-3)[GlcNAc(b1-2)Man(a1-6)]Man(b1-4)GlcNAc(b1-4)GlcNAc
# Summary of the method: as §1
# [24] = biological target: Gal(b1-4)GlcNAc(b1-2)[Gal(b1-4)GlcNAc(b1-4)]Man(a1-3)[GlcNAc(b1-4)][Gal(b1-4)GlcNAc(b1-2)[Gal(b1-4)GlcNAc(b1-6)]Man(a1-6)]Man(b1-4)GlcNAc(b1-4)GlcNAc
# Summary of the method: as §1
# [25] = biological target: Gal(b1-4)GlcNAc(b1-3)Gal(b1-4)GlcNAc(b1-2)[Gal(b1-4)GlcNAc(b1-3)Gal(b1-4)GlcNAc(b1-6)]Man(a1-6)[Gal(b1-4)GlcNAc(b1-3)Gal(b1-4)GlcNAc(b1-2)Man(a1-3)]Man(b1-4)GlcNAc(b1-4)GlcNAc
# Summary of the method: as §1
# [26] = biological target: Gal(b1-4)GlcNAc(b1-3)Gal(b1-4)GlcNAc(b1-3)Gal(b1-4)GlcNAc(b1-2)Man(a1-3)[Gal(b1-4)GlcNAc(b1-3)Gal(b1-4)GlcNAc(b1-3)Gal(b1-4)GlcNAc(b1-2)Man(a1-6)]Man(b1-4)GlcNAc(b1-4)GlcNAc
# Summary of the method: as §1
# [27] = biological target: Gal(b1-4)GlcNAc(b1-3)Gal(b1-4)GlcNAc(b1-3)Gal(b1-4)GlcNAc(b1-2)[Gal(b1-4)GlcNAc(b1-3)Gal(b1-4)GlcNAc(b1-3)Gal(b1-4)GlcNAc(b1-6)]Man(a1-6)[Gal(b1-4)GlcNAc(b1-3)Gal(b1-4)GlcNAc(b1-3)Gal(b1-4)GlcNAc(b1-2)Man(a1-3)]Man(b1-4)GlcNAc(b1-4)[Fuc(a1-6)]GlcNAc
# Summary of the method: as §1
# [28] = biological target: Gal(b1-4)GlcNAc(b1-6)GalNAc
# Summary of the method: as §1
# [29] = biological target: Gal3S6S(b1-4)GlcNAc
# Summary of the method: as §1
# [30] = biological target: Gal4S6S(b1-4)GlcNAc
# Summary of the method: as §1
# [31] = biological target: GalNAc(b1-4)GlcNAc
# Summary of the method: as §1
# [32] = biological target: Glc(a1-6)Glc(a1-6)Glc
# Summary of the method: as §1
# [33] = biological target: GlcNAc(a1-4)Gal(b1-3)GlcNAc
# Summary of the method: as §1
# [34] = biological target: GlcNAc(a1-4)Gal(b1-4)GlcNAc(b1-3)Gal(b1-4)Glc
# Summary of the method: as §1
# [35] = biological target: GlcNAc(a1-4)Gal(b1-4)GlcNAc(b1-3)Gal(b1-4)GlcNAc
# Summary of the method: as §1
# [36] = biological target: GlcNAc(b1-3)Gal(b1-4)GlcNAc(b1-3)GalNAc
# Summary of the method: as §1
# [37] = biological target: Man(a1-3)[Man(a1-6)]Man(b1-4)GlcNAc(b1-4)GlcNAc
# Summary of the method: as §1
# [38] = biological target: Man(a1-3)[Man(a1-6)]Man(b1-4)GlcNAc(b1-4)[Fuc(a1-6)]GlcNAc
# Summary of the method: as §1
# [39] = biological target: Neu5Ac(a2-3)Gal(b1-3)GlcNAc
# Summary of the method: as §1
# [40] = biological target: Neu5Ac(a2-3)Gal(b1-3)[Neu5Ac(a2-6)]GalNAc
# Summary of the method: as §1
# [41] = biological target: Neu5Ac(a2-3)Gal(b1-4)Glc
# Summary of the method: as §1
# [42] = biological target: Neu5Ac(a2-3)Gal6S(b1-4)[Fuc(a1-3)]GlcNAc
# Summary of the method: as §1
# [43] = biological target: Neu5Ac(a2-3)[GalNAc(b1-4)]Gal(b1-4)Glc
# Summary of the method: as §1
# [44] = biological target: Neu5Ac(a2-6)Gal(b1-4)GlcNAc(b1-2)Man
# Summary of the method: as §1
# [45] = biological target: Neu5Ac(a2-6)Gal(b1-4)GlcNAc(b1-2)Man(a1-6)[GlcNAc(b1-2)Man(a1-3)]Man(b1-4)GlcNAc(b1-4)GlcNAc
# Summary of the method: as §1
# [46] = biological target: Neu5Ac(a2-6)GlcNAc(b1-4)GlcNAc
# Summary of the method: as §1
# [47] = biological target: Neu5Gc(a2-3)Gal(b1-3)GlcNAc
# Summary of the method: as §1
# [48] = biological target: Neu5Gc(a2-3)Gal(b1-4)GlcNAc(b1-3)Gal(b1-4)GlcNAc(b1-2)Man(a1-3)[Neu5Gc(a2-3)Gal(b1-4)GlcNAc(b1-3)Gal(b1-4)GlcNAc(b1-2)Man(a1-6)]Man(b1-4)GlcNAc(b1-4)GlcNAc
# Summary of the method: as §1
binder,measurement,setting,value
B1,glycan array binding signal (z-score),[1],-1.15
same,glycan array binding signal (z-score),[2],-0.39
same,glycan array binding signal (z-score),[3],-0.72
same,glycan array binding signal (z-score),[4],-0.667
same,glycan array binding signal (z-score),[5],-0.351
same,glycan array binding signal (z-score),[6],1.81
same,glycan array binding signal (z-score),[7],-0.881
same,glycan array binding signal (z-score),[8],-0.545
same,glycan array binding signal (z-score),[9],1.77
same,glycan array binding signal (z-score),[10],-0.029
same,glycan array binding signal (z-score),[11],-0.2
same,glycan array binding signal (z-score),[12],0.046
same,glycan array binding signal (z-score),[13],1.8
same,glycan array binding signal (z-score),[14],2.6
same,glycan array binding signal (z-score),[15],7.07
same,glycan array binding signal (z-score),[16],11.2
same,glycan array binding signal (z-score),[17],-0.318
same,glycan array binding signal (z-score),[18],-0.366
same,glycan array binding signal (z-score),[19],-0.852
same,glycan array binding signal (z-score),[20],2.11
same,glycan array binding signal (z-score),[21],2.79
same,glycan array binding signal (z-score),[22],-0.274
same,glycan array binding signal (z-score),[23],-0.054
same,glycan array binding signal (z-score),[24],0.051
same,glycan array binding signal (z-score),[25],-0.671
same,glycan array binding signal (z-score),[26],0.667
same,glycan array binding signal (z-score),[27],2.41
same,glycan array binding signal (z-score),[28],-0.068
same,glycan array binding signal (z-score),[29],1.73
same,glycan array binding signal (z-score),[30],0.289
same,glycan array binding signal (z-score),[31],-0.514
same,glycan array binding signal (z-score),[32],-1.11
same,glycan array binding signal (z-score),[33],1.83
same,glycan array binding signal (z-score),[34],-1.22
same,glycan array binding signal (z-score),[35],-0.664
same,glycan array binding signal (z-score),[36],2.14
same,glycan array binding signal (z-score),[37],-0.241
same,glycan array binding signal (z-score),[38],-0.543
same,glycan array binding signal (z-score),[39],0.214
same,glycan array binding signal (z-score),[40],-0.468
same,glycan array binding signal (z-score),[41],-1.01
same,glycan array binding signal (z-score),[42],-1.12
same,glycan array binding signal (z-score),[43],1.36
same,glycan array binding signal (z-score),[44],0.374
same,glycan array binding signal (z-score),[45],0.936
same,glycan array binding signal (z-score),[46],2.98
same,glycan array binding signal (z-score),[47],0.424
same,glycan array binding signal (z-score),[48],-0.663
